CYP2C9 activ: human CYP2C9 activators, primary screen, biochemical, luminescence; Cytochrome P450 2C9 (Homo sapiens), P11712; recombinant CYP2C9, luciferin-H conversion; active compounds read high; factor 1 = untreated enzyme, 0 = blocked; activation factor at 5 µM; actives 1.4% (n = 96,000); AID 1024, 2008;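 active means activation factor of 2 or more for CYP2C9 at a 5 µM dose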
PostGolgi ctrl: growth inhibition of yeast control strain, primary screen, counter-screen for post-Golgi transport modulator project | actives 5% (n = 98,000) | efflux-deficient yeast background strain, growth absorbance A615, 16 h | inhibition, % at 10 µM
CYP2C19 inhib: blockers of cytochrome P450 2C19 activity – biochemical, luminescence, ADME assay, primary screen; CYP2C19 Supersomes, luciferin-H EGE luminescence, 30 min; inhibition, % at 5 µM; actives 21% (n = 96,000); P33261; AID 778, 2007;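 active means CYP2C19 inhibition above a set limit at 5 µM in the primary screen, cut at about 50% in these data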
Target sequence (P33261 whole entry, looked up): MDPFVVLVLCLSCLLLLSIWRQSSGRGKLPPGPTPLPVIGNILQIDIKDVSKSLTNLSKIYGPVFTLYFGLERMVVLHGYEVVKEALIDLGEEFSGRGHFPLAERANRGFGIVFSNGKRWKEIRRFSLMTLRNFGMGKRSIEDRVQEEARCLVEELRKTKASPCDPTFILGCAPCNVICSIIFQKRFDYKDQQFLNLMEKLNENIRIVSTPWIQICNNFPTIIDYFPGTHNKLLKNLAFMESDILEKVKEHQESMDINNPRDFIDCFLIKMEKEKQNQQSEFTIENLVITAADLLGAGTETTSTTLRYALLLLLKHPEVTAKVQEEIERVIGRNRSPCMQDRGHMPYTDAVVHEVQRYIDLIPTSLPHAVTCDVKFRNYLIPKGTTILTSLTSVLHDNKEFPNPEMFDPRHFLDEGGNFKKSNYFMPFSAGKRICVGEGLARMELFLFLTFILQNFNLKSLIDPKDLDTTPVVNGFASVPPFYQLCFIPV
CYP2C19 activ: human CYP2C19 activators, primary screen, biochemical, luminescence. activation factor at 5 µM. recombinant CYP2C19, luciferin-H EGE luminescence; active compounds read high; 0 = fully inhibited enzyme, 1 = untreated enzyme. 96,000 tested, under 10 active. Cytochrome P450 2C19 (Homo sapiens), P33261. AID 1025, 2008;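 active means activation factor of at least 2 at 5 µM in the primary screen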
CYP2C9 inhib: blockers of cytochrome P450 2C9 activity – biochemical, luminescence, ADME assay, primary screen | AID 777, 2007 | actives 20% (n = 96,000) | P11712 | inhibition, % at 5 µM | CYP2C9 Supersomes, luciferin-H conversion;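 active means blocking of liver enzyme CYP2C9 beyond about 50% at 5 µM, limit read from the data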
PostGolgi yeast: phenotypic screen on post-Golgi transport, primary screen; AID 739, 2007; actives 0.9% (n = 98,000); inhibition, % at 10 µM; post-Golgi transport phenotypic cell assay;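 further: yeast cells grown in 1536-well plates; yeast grown about 18 h at 30C before absorbance read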
Each line names hits and unclear results; the compound was inactive in the other large screens. Hits are enriched below; roughly 32% of the tested compounds scored in any of these assays. Unless noted, no stated cut-off is given here; in the data, active means inhibition above about 30%; inactive means the rest.

COc1cccc(NC(=O)CCCn2c(=O)[nH]c3ccccc3c2=O)c1	CYP2C9 inhib 72
CCCCSc1nc(C)c(C(C)=O)cc1C#N	none
O=C(O)C1CC=CCC1C(=O)Nc1cccc(Cl)c1 (stereo not given)	none
CC(C)(C)NC(=O)c1ccc2nccnc2c1	none
CCOC(=O)C(Sc1cc(C)nc(N)n1)C(C)=O (stereo not given)	none
COc1ccc(Oc2nc(C)cc(C)c2S(C)(=O)=O)cc1	none
COC(=O)C1=C(CN2CCc3ccccc32)NC(=O)NC1c1cc(C)ccc1C (stereo not given)	PostGolgi ctrl 31.9
CCOC(=O)N1CCC(Nc2c(N3CCN(c4cccc(C(F)(F)F)c4)CC3)c(=O)c2=O)CC1	CYP2C9 inhib 57.5
COCCn1c(=NC(=O)CSCC(=O)NC2CCCCC2)sc2cc(OC)ccc21	PostGolgi ctrl 48, CYP2C19 inhib 82, CYP2C9 inhib 57
CC(C)CC(NC(=O)OC(C)(C)C)C(=O)NC(C(=O)N1CCCC1C(N)=O)C(C)C (stereo not given)	none
CCOC(=O)c1ccc(NC(=O)CSc2nnc(-c3cccs3)n2C)cc1	none
CN(C)S(=O)(=O)N1CCN(C(=O)c2cccs2)CC1	CYP2C19 inhib 75.7
Cc1ccc(S(=O)(=O)N(CC(=O)NCCSc2ccccn2)c2cc(C)cc(C)c2)cc1	CYP2C9 inhib 79
O=C(Cc1c(C(=O)O)[nH]c2ccccc12)NCCN1CCN(c2cccc(Cl)c2)CC1	none
CC(C)(C)NC(=O)CSc1nc2ccc(NC(=O)CSc3nnnn3Cc3ccccc3)cc2s1	CYP2C19 inhib 52
COC(=O)CC1Oc2ccccc2N(Cc2ccccc2)C1=O (stereo not given)	CYP2C19 inhib 89.5, CYP2C9 inhib 54.7
CCC1(C)CC(c2csc(N)n2)CCO1 (stereo not given)	none
Cc1cc(C)nc(Sc2c(C)n[nH]c2C)n1	none
CC(C)(C)C(=O)NC1(C(F)(F)F)C(=O)Nc2c1c(=O)[nH]c(=O)n2Cc1ccco1 (stereo not given)	none
C=CCNC(=O)C1CCN(S(C)(=O)=O)CC1	none
CCOC(=O)c1cc2c(=O)[nH]ccc2nc1C	none
Cc1cc(=O)oc2cc(OCC3CC(c4ccc(Cl)cc4)=NO3)ccc12 (stereo not given)	CYP2C19 inhib 51
COc1ccc(OC)c(/C=N/N(C)c2ccccc2)c1	PostGolgi ctrl 31.7, CYP2C19 inhib 66.6, CYP2C9 inhib 55.5
C/C(=C\C(=O)O)CC(=O)O	none
CCOC(=O)C1=C(C)Nc2nnnn2C1c1ccc(OC)c(Br)c1 (stereo not given)	CYP2C9 inhib 67
Cc1n[nH]c(C)c1C(=O)CC1(O)C(=O)N(CCc2ccccc2)c2ccc(Cl)cc21 (stereo not given)	CYP2C19 inhib 99, CYP2C9 inhib 95
COc1ccccc1N1CCN(C2CCN(C(=O)c3cc(OC)c(OC)c(OC)c3)CC2)CC1	PostGolgi yeast 36
CCOC(=O)C1CCCN(c2ncnc3c2cnn3-c2cccc(C)c2)C1 (stereo not given)	none
S=c1[nH]nc(-c2ccncc2)n1Cc1ccco1	CYP2C9 inhib 61.3
O=C(COc1ccc(Cl)cc1Cl)NCCCCc1ccccc1	PostGolgi ctrl 42
COC(=O)c1ccccc1NC(=S)NC(=O)C1CC1	CYP2C19 inhib 52
FC(F)(F)c1cnc(Sc2nnc(-c3cccs3)n2CC2CCCO2)c(Cl)c1 (stereo not given)	CYP2C19 inhib 89
CSc1nc(Cl)cc(N(CCO)CCO)n1	none
Cc1nc2ccccn2c1/C(O)=C1\C(=O)C(=O)N(CCCn2ccnc2)C1c1ccncc1 (stereo not given)	none
O=C(COc1ccccc1)N1CCN(c2ccc([N+](=O)[O-])c(N3CCCCC3)c2)CC1	CYP2C19 inhib 64, CYP2C9 inhib 79
Cc1ccnc(SCCn2c(N3CCCCC3)nc3c2c(=O)n(C)c(=O)n3C)n1	none (no result: PostGolgi ctrl, PostGolgi yeast)
